Laboratory results reported in PubChem BioAssay AID1159580 (chemical genetic matrix, 2015).
The campaign covered roughly 5,500 compounds. About 2,000 (36%) were called active. Inconclusive results (about 18%) are left out. Rule as the data show it: active = normalized growth mostly below about 0.91 (no sharp cut-off); inconclusive = no clear call, values can overlap the other calls; inactive = mostly above about 0.92. Some of the results follow.

Test: chemical genetic growth profiling, strain panel (AID 1159580);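 also: tested at 20 µM; growth read once vehicle control cultures reached saturation at 30 °C; 1 = growth at the plate median or of vehicle wells; lower values mean less growth of the strain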
Conditions: S. cerevisiae deletion strains, growth OD

Measured: normalized growth

CC(=O)O[C@@H]1C[C@@]2(C)C(CC[C@@H]2C(C)=O)C2CCC3=CC(=O)CC[C@]3(C)C21 (stereo not given in full)
inactive: locus YAL021C, strain ccr4, hits give low values 0.996 | locus YAL026C, strain drs2, hits give low values 1.03 | locus YAL030W, strain snc1, hits give low values 1.01 | locus YBL061C, strain skt5, hits give low values 1.01 | locus YBR009C, strain hhf1, hits give low values 1.06 | locus YBR023C, strain chs3, hits give low values 1 | locus YBR171W, strain sec66, hits give low values 0.964 | locus YBR231C, strain swc5, hits give low values 1.02 | locus YBR279W, strain paf1, hits give low values 1 | locus YCL011C, strain gbp2, hits give low values 1.02 | locus YCL016C, strain dcc1, hits give low values 1.02 | locus YCL061C, strain MRC1, hits give low values 1.01 | locus YCL069W, strain vba3, hits give low values 1.02 | locus YCR088W, strain abp1, hits give low values 1.02 | locus YDL005C, strain med2, hits give low values 1.01 | locus YDL040C, strain nat1, hits give low values 1.01 | locus YDR001C, strain nth1, hits give low values 0.997 | locus YDR069C, strain doa4, hits give low values 1.02 | locus YDR137W, strain rgp1, hits give low values 0.974 | locus YDR159W, strain sac3, hits give low values 1.02 | locus YDR195W, strain ref2 1.06 | locus YDR297W, strain sur2, hits give low values 1.01 | locus YDR334W, strain swr1, hits give low values 1.03 | locus YDR335W, strain msn5, hits give low values 1 | locus YDR392W, strain spt3, hits give low values 0.863 | locus YEL003W, strain gim4, hits give low values 1.02 | locus YEL037C, strain rad23, hits give low values 1.01 | locus YEL061C, strain CIN8 (second series), hits give low values 1.02 | locus YER015W, strain faa2, hits give low values 1.01 | locus YER016W, strain bim1, hits give low values 1.02 | locus YER111C, strain swi4, hits give low values 1.01 | locus YER155C, strain BEM2 (second series), hits give low values 1.04 | locus YFR010W, strain ubp6, hits give low values 1.02 | locus YGL167C, strain pmr1, hits give low values 1.02 | locus YGL173C, strain kem1, hits give low values 1.03 | locus YGL227W, strain vid30, hits give low values 1.01 | locus YGL240W, strain doc1, hits give low values 1.04 | locus YGL253W, strain hxk2, hits give low values 1 | locus YHR013C, strain ard1, hits give low values 0.974 | locus YHR027C, strain rpn1, hits give low values 1.01 | locus YHR030C, strain SLT2, hits give low values 0.967 | locus YHR079C, strain IRE1, hits give low values 0.985 | locus YHR142W, strain chs7, hits give low values 0.947 | locus YJL092W, strain hpr5, hits give low values 1.01 | locus YJL095W, strain BCK1 (second series), hits give low values 1.02 | locus YJL095W, strain BCK1, hits give low values 0.997 | locus YJL115W, strain asf1, hits give low values 1.01 | locus YJL129C, strain trk1, hits give low values 0.95 | locus YJL154C, strain vps35, hits give low values 1.01 | locus YJL164C, strain tpk1, hits give low values 0.985 | locus YJL166W, strain qcr8, hits give low values 1.01 | locus YJL187C, strain SWE1, hits give low values 1.01 | locus YJR066W, strain TOR1, hits give low values 0.953 | locus YKL160W, strain elf1, hits give low values 0.965 | locus YKR026C, strain gcn3, hits give low values 1.01 | locus YKR091W, strain srl3, hits give low values 1.01 | locus YLL001W, strain dnm1, hits give low values 1.02 | locus YLL026W, hits give low values 1.02 | locus YLL041C, strain sdh2, hits give low values 1 | locus YLR027C, strain aat2, hits give low values 0.998 | locus YLR113W, strain HOG1, hits give low values 1.02 | locus YLR221C, strain rsa3, hits give low values 0.969 | locus YLR258W, strain gsy2, hits give low values 1.04 | locus YLR262C, strain YPT6 (second series), hits give low values 0.964 | locus YLR320W, strain mms22, hits give low values 0.97 | locus YLR342W, strain FKS1, hits give low values 1.02 | locus YLR357W, strain rsc2, hits give low values 1.03 | locus YLR370C, strain arc18, hits give low values 1 | locus YLR384C, strain iki3, hits give low values 1.01 | locus YML120C, strain ndi1, hits give low values 0.981 | locus YMR058W, strain fet3, hits give low values 1.01 | locus YMR125W, strain sto1, hits give low values 1.02 | locus YMR129W, hits give low values 1.01 | locus YMR205C, strain PFK2, hits give low values 1.05 | locus YMR231W, strain pep5, hits give low values 1.02 | locus YNL071W, strain lat1, hits give low values 0.97 | locus YNL183C, strain NPR1, hits give low values 0.984 | locus YNL209W, strain ssb2, hits give low values 1 | locus YNL248C, strain rpa49, hits give low values 0.953 | locus YNL322C, strain KRE1 (second series), hits give low values 1.01 | locus YNR049C, strain mso1, hits give low values 1.01 | locus YOR001W, strain rrp6, hits give low values 0.947 | locus YOR070C, strain gyp1, hits give low values 1.01 | locus YOR080W, strain dia2, hits give low values 1.01 | locus YOR083W, strain WHI5, hits give low values 0.953 | locus YOR106W, strain vam3, hits give low values 0.974 | locus YOR231W, strain MKK1, hits give low values 0.979 | locus YOR265W, strain rbl2, hits give low values 1 | locus YOR270C, strain vph1, hits give low values 0.999 | locus YOR290C, strain snf2, hits give low values 0.98 | locus YPL051W, strain arl3, hits give low values 0.976 | locus YPL078C, strain atp4, hits give low values 0.97 | locus YPL106C, strain sse1, hits give low values 1.03 | locus YPL240C, strain hsp82, hits give low values 0.984 | locus YPL256C, strain CLN2, hits give low values 0.973
